The values below come from PubChem BioAssay AID504332 (National Center for Advancing Translational Sciences (NCATS), 2011).

In all, about 350,000 compounds went through this assay and about 31,000 (8.9%) were called active. About 15% were inconclusive and are not listed. Only a selection was taken, and actives are over-represented in it overall. Unmarked numbers belong to inactive results. Calls follow the shape of the dose curve; as a rule, active = well fitted inhibition curve with a large enough effect; inconclusive = small, poorly fitted or top-dose-only effect; inactive = no such curve, though single readings can be large or run the other way.
% is scaled to controls: 0 for no effect and ±100 for the full control effect; potency is read from the fitted curve at half-maximal effect.

Sequence of Histone-lysine N-methyltransferase EHMT2 (Homo sapiens) (Q96KQ7 913-1193 limits assumed): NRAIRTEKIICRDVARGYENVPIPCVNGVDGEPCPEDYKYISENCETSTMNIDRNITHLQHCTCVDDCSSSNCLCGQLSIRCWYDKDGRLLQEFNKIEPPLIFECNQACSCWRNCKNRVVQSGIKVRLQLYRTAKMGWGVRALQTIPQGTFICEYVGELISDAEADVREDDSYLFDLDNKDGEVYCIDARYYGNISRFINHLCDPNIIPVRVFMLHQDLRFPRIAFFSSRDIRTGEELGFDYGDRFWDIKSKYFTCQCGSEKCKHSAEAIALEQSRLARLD

This assay addresses Histone-lysine N-methyltransferase EHMT2 (Homo sapiens) (UniProt Q96KQ7). The experiment in a line: qHTS Assay for Inhibitors of Histone Lysine Methyltransferase G9a. Also: nearly all actives have a fitted effect of over 75% in size. The following applies: G9a H3K9 monomethylation, AlphaScreen, 2 h; series mostly up to 59 µM; activity, negative = inhibition: at the top concentration. An outline of the steps: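 Enzyme 20 nM + cpd, 15 min RT; add b-H3K9 pep 500 nM / SAM 20 uM; 2 h RT; anti-H3K9me1 Ab 0.5 ug/mL + SA donor / anti-rabbit acceptor beads 20 ug/mL each, 10 min; AlphaScreen read.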
(qHTS replaces the single test concentration by a dilution series.)
As to `C=CCN1CN(S(=O)(=O)c2ccc(OC)cc2)c2nc3ccccc3nc21`, the Potency was 7.08 µM (active).
Take `Cn1c(=O)c2c(nc(Oc3ccc(C#N)cc3)n2Cc2ccc(Cl)cc2Cl)n(C)c1=O`: the “activity, negative = inhibition” value was 26.9%.
Turning to `Cc1cccc(NC(=S)NCc2ccc3[nH]c4c(c3c2)CCCC4)c1`, the Potency is 39.8 µM (active).
Turning to `O=C1CCCC(O)=C1C=NCCc1ccccc1`, the “activity, negative = inhibition” value is -16.2%.
`Cc1ccc(S(=O)(=O)c2cn(Cc3ccccc3)c3cc(N4CCCC4)c(F)cc3c2=O)c(C)c1`: the “activity, negative = inhibition” value is -8.52%.
In the case of `O=C(c1ccco1)n1nc(-c2ccc(Cl)cc2)nc1NCc1ccccc1`, the “activity, negative = inhibition” value was -2.33%.
Still for that read-out and setting: under `CCOCc1c(C(=O)N2CCN(Cc3ccc(Br)s3)CC2)oc2ccccc12` stands 16.1% [at 2.33 µM]; under `COc1ccc(OCC(=O)N2CCN(C(=O)c3cccs3)CC2)cc1`, 11.1%; under `COc1cc(NC(=O)Nc2ccc(C)cc2)cc([N+](=O)[O-])c1`, 9.42% [at 2.33 µM].
The same measure, in the same setting: to `Cc1ccc(-c2cnc(C3CC3)o2)cc1S(=O)(=O)Nc1cccc(C)c1C` belongs -9.84% [at 12.7 µM].
As to `Cc1ccc(-c2nc(-c3cccnc3)sc2CC(=O)Nc2ccc(C)c(Cl)c2)cc1`, the Potency is 8.91 µM (active).
Consider `COc1cc(/C=C/C2=CC(C)(C)NC(=S)N2)cc(OC)c1OC`, for which the Potency is 39.8 µM (active).
As to `O=[N+]([O-])c1c(NCCO)cc(Sc2nc3ccccc3s2)c2nonc12`, the Potency was 3.55 µM (active).
Turning to `CCN(CC)CCOc1ccc2c(c1)C(=NNC(=O)c1ccccn1)c1cc(OCCN(CC)CC)ccc1-2`, the Potency is 22.4 µM (active).
Turning to `Cc1ccc(C(=O)N2CCN(C(=O)N3CCOCC3)CC2)cc1`, the “activity, negative = inhibition” value is -4.57%.
The same measure, in the same setting: under `CCOCCn1c(-c2ccccc2)nc2ccccc21` stands 17.2% [at 102 µM].
Same read-out and setting: to `CC(=O)Nc1cccc(NC(=O)CSc2cn(CC(=O)N3CCCC3)c3ccccc23)c1` belongs -7.24%; to `Cc1cccc(N2CCN(C(=O)c3cccc(S(=O)(=O)N4CCc5ccccc5C4)c3)CC2C)c1` (stereo not given), 1.73% [at 102 µM].
`Cc1nn(-c2ccc(N3CCCCC3)nn2)c(C)c1CCC(=O)NCc1ccc(F)cc1`: the “activity, negative = inhibition” value is 0.738%.
Still for that read-out and setting: to `CC(C)(C)NC(=O)CSc1nnc(NC(=O)CCc2ccccc2)s1` belongs 18% [at 102 µM]; to `COc1ccc(CN2CCN(Cc3cn(C)nc3-c3ccccc3)CC2CCO)c(C)c1C` (stereo not given), 11% [at 102 µM]; to `Cc1ccc(CN2CCN(Cc3ccccc3-c3ccco3)CC2CCO)o1` (stereo not given), -29.6% [at 102 µM].
Take `N#CCCN(C(=O)COC(=O)c1ccc(S(=O)(=O)N2CCCCCC2)cc1)c1ccccc1`: the “activity, negative = inhibition” value was -22%.
As to `Cn1c(=O)[nH]c(=O)c2c1[nH]c(=S)n2Cc1ccccc1`, the activity, negative = inhibition is -14.7% [at 2.33 µM].
As to `CC(C)Nc1ccc(-n2nc3ccccc3[n+]2[O-])cc1`, the activity, negative = inhibition was 12.3% [at 102 µM].
On to `COC(=O)c1sc2[nH]c(=S)n(N)c(=O)c2c1C`, for which the Potency was 7.94 µM (active).
For the compound `CC1=C(C(=O)OCc2ccc(C)cc2)C(c2ccccc2Cl)CC(=O)N1` (stereo not given), the “activity, negative = inhibition” value is -30.3%.
In the case of `CCOc1ccc(CN2CCN(Cc3c[nH]c4ccccc34)CC2)cc1`, the “activity, negative = inhibition” value was 25.4% [at 2.33 µM].
On the same count and under the same terms, to `COc1ccc(CCNc2ncnc3onc(-c4ccc(Cl)cc4)c23)c(OC)c1` belongs 5.46%.
Take `Oc1c(C(c2ccccn2)N2CCOCC2)ccc2cccnc12` (stereo not given): the Potency is 8.91 µM (active).
With `Cn1c(=O)c([N+](=O)[O-])c(Oc2ccccc2)c2ccccc21`, the Potency is 39.8 µM (active).
As for `COc1ccc(NC(=O)CS(=O)(=O)c2ccccc2)cc1`, the activity, negative = inhibition was 8.71% [at 102 µM].
Still for that read-out and setting: under `Cc1cc(C)nc(NC(=O)c2cccc([N+](=O)[O-])c2)c1` stands 0.861% [at 102 µM].
Regarding `Cc1ccc(Cl)cc1NC(=O)CN1CCN(S(=O)(=O)N2CCOCC2)CC1`, the “activity, negative = inhibition” value was 1.26% [at 102 µM].
On the same count and under the same terms, to `COC(=O)C1=C(C(=O)OC)[C@@H]2N(C)c3ccccc3[C@@]23C[C@@H](C(=O)OC)N(C(C)=O)C3=N1` belongs 16.1%.
In the case of `O=C(COC(=O)/C=C/c1ccc(OC(F)F)cc1)NC1CCCCC1`, the “activity, negative = inhibition” value is -25.5% [at 102 µM].
The same measure, in the same setting: to `O=S(=O)(NCCc1ccccc1)c1ccccc1` belongs -4.81%.
On to `OCCN1CCN(C(=S)c2ccc(-c3ccccc3)cc2)CC1`, for which the Potency was 22.4 µM (active).
On the same count and under the same terms, to `CC(C)c1ccc2oc(=O)cc(CN3CCN(Cc4ccccc4)CC3)c2c1` belongs 50.1 µM (active).
Consider `O=[N+]([O-])c1cccc(/C([O-])=C(/C(=S)Nc2ccccc2F)[n+]2ccccc2)c1`, for which the Potency was 28.2 µM (active).
On to `Cc1ccc(N2C(=O)C3C(c4ccccc4)(C2=O)C3(c2ccccc2)c2ccccc2)cc1` (stereo not given), for which the “activity, negative = inhibition” value is 28.9% [at 12.7 µM].
For `O=[N+]([O-])c1ccc(NCCCN2CCOCC2)c(Cl)c1`, the “activity, negative = inhibition” value was 20.5% [at 2.33 µM].
As for `Cc1c(C(=O)N2CCOCC2)[nH]c2ccc(OCc3ccccc3)cc12`, the “activity, negative = inhibition” value was -37.5% [at 12.7 µM].
On the same count and under the same terms, to `CCOc1ccc(CCNC(=O)COC(=O)c2ccc(F)c(S(=O)(=O)N3CCOCC3)c2)cc1OCC` belongs -4.3% [at 0.501 µM].
Same read-out and setting: under `CCNC(=O)N1CCN(S(=O)(=O)c2ccc3c(c2)OCCCO3)CC1` stands -26.7% [at 2.33 µM].
As for `COC(=O)Cn1cc(C(=O)c2cccs2)c2ccccc21`, the “activity, negative = inhibition” value is 10.8% [at 12.7 µM].
The same measure, in the same setting: to `CCCc1cc(=O)oc2cc(OCC(=O)Nc3ccc(CN4CCOCC4)cc3)c(Cl)cc12` belongs 3.1% [at 0.501 µM]; to `O=C(NC1CCN(Cc2ccccc2)CC1)c1ccc(Cn2c(=O)c3ccccc3n(Cc3cccc(F)c3)c2=O)cc1`, 5.83%; to `Cc1ccc(C(=O)NNC(=O)c2ccncc2)cc1S(=O)(=O)N1CCCCC1`, -0.102%.
The same measure, in the same setting: under `CCc1ccc(NC(=O)N2CCN(C(=O)c3nsc4ccccc34)CC2)cc1` stands 8.41%.
